Results from doi:10.1101/2024.03.05.583629.

Target: pT7_6His-AlfaTag-HOXD13 (human, UniProt P35453 263-343)
Assay: PADIT-seq
Details: dsDNA, one strand shown

Chain of pT7_6His-AlfaTag-HOXD13 (P35453 263-343): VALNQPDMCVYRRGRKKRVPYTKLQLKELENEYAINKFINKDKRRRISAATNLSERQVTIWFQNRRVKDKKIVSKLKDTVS

| Sequence | binding signal [log2FC] |
| --- | --- |
| CTCGAGGATATCAAGATCTGGCCTCGGCTGATTAAAAGGAACCTCTAGCTAGCCGACTCACTATAGGGATAATCGCCCTGAGCAAAGACC | 1.86 ± 0.0796 |
| CTCGAGGATATCAAGATCTGGCCTCGGCCATCTAAAAGGAACCTCTAGCTAGCCGACTCACTATAGGGATAATCGCCCTGAGCAAAGACC | -0.085 ± 0.105 |
| CTCGAGGATATCAAGATCTGGCCTCGGCGATCTAAAAGGAACCTCTAGCTAGCCGACTCACTATAGGGATAATCGCCCTGAGCAAAGACC | -0.592 ± 0.0883 |
| CTCGAGGATATCAAGATCTGGCCTCGGCATTTTATTTGGAACCTCTAGCTAGCCGACTCACTATAGGGATAATCGCCCTGAGCAAAGACC | 2.85 ± 0.07 |
| CTCGAGGATATCAAGATCTGGCCTCGGCGAGGTAAAAGGAACCTCTAGCTAGCCGACTCACTATAGGGATAATCGCCCTGAGCAAAGACC | -0.51 ± 0.0909 |
| CTCGAGGATATCAAGATCTGGCCTCGGCCTGGTAAAAGGAACCTCTAGCTAGCCGACTCACTATAGGGATAATCGCCCTGAGCAAAGACC | 0.442 ± 0.0982 |
| CTCGAGGATATCAAGATCTGGCCTCGGCTCCCTAAAAGGAACCTCTAGCTAGCCGACTCACTATAGGGATAATCGCCCTGAGCAAAGACC | -0.0391 ± 0.141 |
| CTCGAGGATATCAAGATCTGGCCTCGGCCGCCCAACTGGAACCTCTAGCTAGCCGACTCACTATAGGGATAATCGCCCTGAGCAAAGACC | -1.02 ± 0.119 |
| CTCGAGGATATCAAGATCTGGCCTCGGCGGGGTAAAAGGAACCTCTAGCTAGCCGACTCACTATAGGGATAATCGCCCTGAGCAAAGACC | -0.462 ± 0.0883 |
| CTCGAGGATATCAAGATCTGGCCTCGGCTTTATAAAAGGAACCTCTAGCTAGCCGACTCACTATAGGGATAATCGCCCTGAGCAAAGACC | 2.35 ± 0.0828 |
| CTCGAGGATATCAAGATCTGGCCTCGGCAAGTTAAAAGGAACCTCTAGCTAGCCGACTCACTATAGGGATAATCGCCCTGAGCAAAGACC | 1.07 ± 0.0825 |
| CTCGAGGATATCAAGATCTGGCCTCGGCTGGGTAAAAGGAACCTCTAGCTAGCCGACTCACTATAGGGATAATCGCCCTGAGCAAAGACC | -0.514 ± 0.0905 |
| CTCGAGGATATCAAGATCTGGCCTCGGCGCGTGGCGAGGAACCTCTAGCTAGCCGACTCACTATAGGGATAATCGCCCTGAGCAAAGACC | -0.862 ± 0.192 |
| CTCGAGGATATCAAGATCTGGCCTCGGCGTTTTACGCGGAACCTCTAGCTAGCCGACTCACTATAGGGATAATCGCCCTGAGCAAAGACC | 2.22 ± 0.0821 |
| CTCGAGGATATCAAGATCTGGCCTCGGCGGATTAAAAGGAACCTCTAGCTAGCCGACTCACTATAGGGATAATCGCCCTGAGCAAAGACC | 1.17 ± 0.076 |
| CTCGAGGATATCAAGATCTGGCCTCGGCCTTTTAAGTGGAACCTCTAGCTAGCCGACTCACTATAGGGATAATCGCCCTGAGCAAAGACC | 1.38 ± 0.0835 |
| CTCGAGGATATCAAGATCTGGCCTCGGCGTTTTAGACGGAACCTCTAGCTAGCCGACTCACTATAGGGATAATCGCCCTGAGCAAAGACC | -0.509 ± 0.117 |
| CTCGAGGATATCAAGATCTGGCCTCGGCTTAGTAAAAGGAACCTCTAGCTAGCCGACTCACTATAGGGATAATCGCCCTGAGCAAAGACC | 1.23 ± 0.0947 |
